Measurements reported in PubChem BioAssay (NCI).
The panel holds about 83,000 compounds, 20% with a hit somewhere; the sample as a whole holds those more often.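 How to read the values: 0–100, growth inhibition (40 = 60% inhibited); 0, no net growth; -100 to 0, cell death (-40 = 40% of starting cells died; -100 = all dead).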 Activity calls are given as the source filed them. The calls were made as follows: active = growth percent below 10; inactive = the rest.

How the values were obtained:
Assay in all cases: NCI-60 one-dose screen, 48 h (100 = growth as untreated, 0 = no growth, -100 = all killed)
Conditions in all cases: 10 µM unless noted
SK-MEL-2 melanoma = system: SK-MEL-2 melanoma
EKVX NSCLC = system: EKVX NSCLC
SN12C renal = system: SN12C renal
UO-31 renal = system: UO-31 renal
TK-10 renal = system: TK-10 renal
ACHN renal = system: ACHN renal
CAKI-1 renal = system: CAKI-1 renal
A498 renal = system: A498 renal
CCRF-CEM leukemia = system: CCRF-CEM leukemia
MOLT-4 leukemia = system: MOLT-4 leukemia
SR leukemia = system: SR leukemia
RPMI-8226 leukemia = system: RPMI-8226 leukemia
OVCAR-8 ovarian = system: OVCAR-8 ovarian
OVCAR-5 ovarian = system: OVCAR-5 ovarian
OVCAR-4 ovarian = system: OVCAR-4 ovarian
SK-OV-3 ovarian = system: SK-OV-3 ovarian
IGROV1 ovarian = system: IGROV1 ovarian
OVCAR-3 ovarian = system: OVCAR-3 ovarian
HS 578T breast = system: HS 578T breast
NCI/ADR-RES ovarian = system: NCI/ADR-RES ovarian

Measured: growth

CCCCCCCCn1ccc2cc(NC(=O)Cn3cc(CN4CCCCC4)nn3)ccc21
inactive: SK-MEL-2 melanoma 35.6% | EKVX NSCLC 85% | SN12C renal 34.5% | TK-10 renal 75.7% | ACHN renal 57.5% | A498 renal 97% | CCRF-CEM leukemia 15.7% | OVCAR-8 ovarian 42% | OVCAR-5 ovarian 73.7% | OVCAR-4 ovarian 59.1% | SK-OV-3 ovarian 67.5% | IGROV1 ovarian 45.5% | OVCAR-3 ovarian 26% | HS 578T breast 41.5% | NCI/ADR-RES ovarian 72.7%
active: UO-31 renal -96.6% | CAKI-1 renal -45% | MOLT-4 leukemia 8.5% | SR leukemia 5.39% | RPMI-8226 leukemia -59.2%

CC(C)CCNC(=O)Cn1cccc(NC(=O)OCc2ccccc2)c1=O
inactive: SK-MEL-2 melanoma 112% | EKVX NSCLC 101% | SN12C renal 103% | UO-31 renal 76% | TK-10 renal 130% | ACHN renal 103% | CAKI-1 renal 70.3% | A498 renal 117% | CCRF-CEM leukemia 96.6% | MOLT-4 leukemia 106% | SR leukemia 107% | RPMI-8226 leukemia 92.6% | OVCAR-8 ovarian 104% | OVCAR-5 ovarian 127% | OVCAR-4 ovarian 98.7% | SK-OV-3 ovarian 101% | IGROV1 ovarian 112% | OVCAR-3 ovarian 107% | HS 578T breast 103% | NCI/ADR-RES ovarian 93.9%

CN(C)c1ccc(/C=C/C(=O)c2ccc(-n3cc(CN4CCN(c5cc6c(cc5F)c(=O)c(C(=O)O)cn6C5CC5)CC4)nn3)cc2)cc1
active: SN12C renal 8.77% | SR leukemia 7.11% | RPMI-8226 leukemia -24.6%
inactive: SK-MEL-2 melanoma 89% | EKVX NSCLC 87.6% | UO-31 renal 62.8% | TK-10 renal 85.1% | ACHN renal 88.5% | CAKI-1 renal 36.9% | A498 renal 61.1% | CCRF-CEM leukemia 20% | MOLT-4 leukemia 31.8% | OVCAR-8 ovarian 23.3% | OVCAR-5 ovarian 84.2% | OVCAR-4 ovarian 93.1% | SK-OV-3 ovarian 71.6% | IGROV1 ovarian 39.6% | OVCAR-3 ovarian 46.6% | HS 578T breast 57.4% | NCI/ADR-RES ovarian 92.1%

CCOC(=O)c1ccc2[nH]c(O)c(C(=Nc3ccc(N(C)C(=O)CN4CCN(C)CC4)cc3)c3ccccc3)c2c1
inactive: SN12C renal 11.4% | NCI/ADR-RES ovarian 53.1%
active: SK-MEL-2 melanoma -59.2% | EKVX NSCLC -3.53% | UO-31 renal -41.6% | TK-10 renal -70% | ACHN renal 2.92% | CAKI-1 renal -0.635% | A498 renal -59.9% | CCRF-CEM leukemia 4.58% | MOLT-4 leukemia -14% | SR leukemia -20.7% | RPMI-8226 leukemia -28.2% | OVCAR-8 ovarian -11.9% | OVCAR-5 ovarian -14% | OVCAR-4 ovarian -71.1% | SK-OV-3 ovarian -20.3% | IGROV1 ovarian -33.6% | OVCAR-3 ovarian -76.5% | HS 578T breast -5.29%

CN1C(=O)/C(=C/c2cn(-c3ccccc3)nc2-c2ccccc2)SC1=S
inactive: SK-MEL-2 melanoma 107% | EKVX NSCLC 102% | SN12C renal 100% | UO-31 renal 92.2% | TK-10 renal 112% | ACHN renal 100% | CAKI-1 renal 89.1% | A498 renal 79.2% | CCRF-CEM leukemia 107% | MOLT-4 leukemia 114% | SR leukemia 109% | RPMI-8226 leukemia 108% | OVCAR-8 ovarian 105% | OVCAR-5 ovarian 106% | OVCAR-4 ovarian 106% | SK-OV-3 ovarian 109% | IGROV1 ovarian 107% | OVCAR-3 ovarian 121% | HS 578T breast 100% | NCI/ADR-RES ovarian 98.1%

Cc1ccc(Cl)cc1Nc1nc(C(F)(F)F)ccc1C(=O)N/N=C/c1cccnc1
inactive: EKVX NSCLC 12.7% | SN12C renal 36.4% | UO-31 renal 15% | TK-10 renal 24.3% | ACHN renal 10.2% | CAKI-1 renal 14.3% | A498 renal 34% | CCRF-CEM leukemia 10.6% | RPMI-8226 leukemia 21% | OVCAR-8 ovarian 25.1% | OVCAR-5 ovarian 37.9% | OVCAR-3 ovarian 33.9% | HS 578T breast 39.9% | NCI/ADR-RES ovarian 13.9%
active: SK-MEL-2 melanoma -5.85% | MOLT-4 leukemia 3.8% | SR leukemia -5.74% | OVCAR-4 ovarian 8.59% | SK-OV-3 ovarian -15.3% | IGROV1 ovarian 8.35%

CCn1c(SCC(=O)c2ccc(Br)cc2)nnc1-c1ccncc1
inactive: SK-MEL-2 melanoma 104% | EKVX NSCLC 102% | SN12C renal 107% | UO-31 renal 91.4% | TK-10 renal 116% | ACHN renal 109% | CAKI-1 renal 95.6% | A498 renal 91.1% | CCRF-CEM leukemia 108% | MOLT-4 leukemia 101% | SR leukemia 98.3% | RPMI-8226 leukemia 103% | OVCAR-8 ovarian 109% | OVCAR-5 ovarian 108% | OVCAR-4 ovarian 101% | SK-OV-3 ovarian 118% | IGROV1 ovarian 115% | OVCAR-3 ovarian 106% | HS 578T breast 105% | NCI/ADR-RES ovarian 107%
